Results on 40 sequences are retold here after the supplement of paper PMC6555819.

The subject of this test is VDR:RXRa (NR concentration 270 nM, RXRa partner concentration 90 nM). The test can be described thus: PBM binding z-score (relative to random genomic background probes); higher = stronger binding; sequences stand for … in GC…GCGATTGACAGCGTAGAATGAAGG
The procedure:
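Protein-binding microarray (Agilent 4x180K custom design, double-stranded 60-nt probes: 5' GC cap, 34-nt variable region, 24-nt constant primer region; full probe sequence given). Purified or IVT nuclear receptor:RXRα heterodimers (3:1 NR:RXRα, mostly 270:90 nM) or homodimers were incubated for 1 h in PBS with 2% milk and no ligand, then detected with Alexa488 antibodies. Fluorescence from o1-orientation probes (~5 replicates averaged) was converted to z-scores against 500 random hg19 background probes. Variable regions are seed direct-repeat (DR0–DR5) sites, all their single-nucleotide variants and half-site ablations.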
Take TCGAGTAGGTTATGGGCATTCAGAATGGCGTCGA: the PBM binding z-score is -0.235.

In turn, CGAACTAGGTCATTGATAGGACAGTGAATAGTAA registered a PBM binding z-score of 2.27. The sequence TAGCCTAGGTCATTCTGGGGCCAGTATAGAAAGC displayed a PBM binding z-score of 2.88. Sequence CCTACTGGGACACGAAAGGTCATTGATTCAGTGA returned a PBM binding z-score of 4.06. The result for GGGACTGGGGCATCAGCAGGTTACCATAACTTAA reads 0.674; that for CAAACTAGGTAACCGGAAGGTCAAAGTCCGCATG, 3.35. In turn, CCTACTGGGGCAAGGTTACCATAACGCACAGCCA registered a PBM binding z-score of 0.252. TCGAGTGGGTTAGGGGCATTCAGAATGGCGTCGA yielded a PBM binding z-score of 1.04. On to CCTACTGGGCCAGGGTCATTGATCAGTCAAAGCA, for which the PBM binding z-score was found to be 3.14. The sequence CCTCGGAGGACAACAGGAGGTCAGAGTTGCCAGA gave a PBM binding z-score of 1.97. The sequence ATCAAAAGGTCGACGAGGTGAGTATACACCGTTT came in with a PBM binding z-score of 5.4. As for ACTCAAAGTTCACTAGGTAACGTAAGATTCAGCT, the figure is 4.17; as for TCTATTAGTTGATTAGGGCAACCAAAACAGCGGA, 0.701; as for ATCTCTAGGTAAGACTGAGTTCAGTGAAGAACGC, 2.75. The result for CCTAGTTGGTTAGGAGGTCACACACCGGATATGA reads 3.56; that for TGAATGAGATTAAAGATCAGGGAACGTGGCGTCG, -0.176. Take TGAATGAGCTTATAAGATCAGGGAACGTTGCAAA: the PBM binding z-score was -0.361. In the case of CCTTACGGGTCAAGTTTATAGCACGGGTGGTACG, the PBM binding z-score was found to be 3.9. TGTATTAGTTGATTAGGGCAACCGAAACAGCGGA came in with a PBM binding z-score of 0.00753. Consider GCTGCTAGGTCAGGTTGGTCAGCTATCGGGTACG, for which the PBM binding z-score worked out at 0.576. Sequence CGAACGAGGGCAGGAGTTGATAGCAAATGCCGAT had a PBM binding z-score of -0.167. With GGAACGAGGGCATTAGAGTTGATAGCATGGCGAT, the PBM binding z-score was 2.83.

In the case of CAAACTAGGTCAACGGAAGGTCAAAGTCCGCATG, the PBM binding z-score amounted to 5.56.

As to CCGACTGGGGCAGAAAGGTTACCATGCCATCCGG, the PBM binding z-score came to 0.756. The result for TCTAGCAGGCCAGAGGGTCACTAAAGAGGTACGG reads 1.24; that for CCAGACACGTGAGAAGGTAACTCAGCCTCGATTA, -0.39. As for TCATGTAGATCAACAGGAGGTTAAGAAAGATCGA, the figure is 0.591; as for AATACAGGGTCATCGTTGGCCAGAGTACGCACAG, 5.13; as for AATACAGGTTCACTAGGCCAGAGTAGGTACGAAT, 3.2. Turning to TAGCCCAGGTCATGCGGGCCAGTATAGTGTCGGC, the PBM binding z-score is 3.7. As for ACTATTAGTAGACTTAGGGCAACCGATACGACGC, the PBM binding z-score is -0.00967. As for AATACAGGGTCACTAGGCCTGAGTAGGTACGAAT, the figure is 3.84; as for TGAATGAGTTTATAAGATCAGGGAACGTTGCAAA, 1.26. On to CATACATGGTCAGCTAGGCCAGAGTAGGGACGGC, for which the PBM binding z-score is -0.459. As for CCAACTAGGTCAAGGTCAAAGTCGGTTTGTGCCA, the figure is 5.14; as for ATATGTAGGTTACATCAGGGTCATTCAGGCTATG, 5.14; as for TGAATGCGGTTAAAGATCAGGGAACGTGGCGTCG, -0.54. In the case of CCTACTGGCCCACGAAAGGTCATTGATTCAGTGA, the PBM binding z-score turned out to be 3.74.

In turn, ATACTAAGGTGATCGTGAGGTCGTTGATACTAAC had a PBM binding z-score of 3.72. The sequence CGTCAAAGTTCAACTAAAGTAACGTAAAGCACGC registered a PBM binding z-score of 4.08.
